# Data reported in PubChem BioAssay AID602252 (Broad Institute, 2012).
# Screen size: about 300,000 compounds; about 2,700 (0.9%) were called active.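 How the source made its calls: active means mean inhibition of at least 30% with at least half of replicates also reaching 30%; inconclusive means no clear call, values can overlap the other calls; inactive means the rest.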 The sample as a whole holds a higher share of actives than the screen did.
# Molecular target: Golgi-associated PDZ and coiled-coil motif-containing protein (Homo sapiens) (UniProt Q9HD26)
# Experiment: blockade of CAL PDZ-reporter peptide interaction – biochemical, fluorescence polarization, untagged CAL PDZ, HTS, primary screen (AID 602252);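 further: 0% = DMSO neutral control and 100% = excess unlabeled competitor peptide PRC23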
# Settings: purified CAL PDZ, TMR-peptide fluorescence polarization, 1 h; at 24.9 µM; stronger effect = higher value
row,Structure (SMILES),inhibition
1,Fc1ccccc1-c1cc2cc3c(cc2cn1)OCO3,-3.15% (inactive)
2,Cc1ccc(-c2cc(C(=O)N3CCc4ccccc4C3)no2)cc1,1.04% (inactive)
3,CC(=O)Nc1ccc(NC(=S)NC(=O)c2ccc([N+](=O)[O-])c(C)c2)cc1,-0.773% (inactive)
4,O=C(Nc1nnc(SCc2c(Cl)cccc2Cl)s1)c1cccc([N+](=O)[O-])c1,76.9% (active)
5,O=C(O)c1ccc(/C=C2\SC(=S)N(NC(=O)c3ccc(Br)cc3)C2=O)cc1,15.4% (inactive)
6,CN(C)S(=O)(=O)c1cccc(NC(=O)COC(=O)/C=C/c2cccs2)c1,-0.792% (inactive)
7,COCc1nnc(NC(=O)CS(=O)(=O)Cc2ccccc2)s1,-3.64% (inactive)
8,Cc1cnc(NC(=O)CSc2c(Cl)cccc2Cl)s1,-4.72% (inactive)
9,CCN(CC)CCCNC(=O)c1ccc2c(=O)n(Cc3ccc4c(c3)OCO4)c(=S)[nH]c2c1,-3.92% (inactive)
10,CCNC(=S)Nc1cccc(Cl)c1C,-2.42% (inactive)
11,O=C1[C@@H](c2ccccc2)[C@@H](c2ccccc2)N1c1cccnc1,-3.46% (inactive)
12,CC(C)C[C@H]1CN([C@@H](CC(C)C)CN2CCC[C@@H]2CN2C(=O)C(=O)NC[C@@H]2Cc2ccccc2)C(=O)C(=O)N1CCc1ccccc1,-2.72% (inactive)
13,C(#CCN1CCOCC1)CCCN1CCOCC1,-3.29% (inactive)
14,CC1Cc2ccccc2N1S(=O)(=O)c1cccc(C(=O)NCC(c2ccco2)N2CCCC2)c1 (stereo not given),1.18% (inactive)
15,Cn1c(=O)c(C(=O)Nc2ncccn2)c(O)c2ccccc21,35% (active)
16,CCOC(=O)c1c(NC(=S)NC)sc2c1CCCC2,2.4% (inactive)
17,COc1ccc(CCNC(=O)c2ccc3c(c2)NC(=O)C(N2CCOCC2)S3)cc1OC (stereo not given),-1.17% (inactive)
18,CC(C)CNS(=O)(=O)c1ccc(CCC(=O)NCc2ccc(Cl)cc2)cc1,0.426% (inactive)
19,COC1=CC(=O)OC(c2ccc(OC)cc2)C1 (stereo not given),45% (active)
20,O=C(CN1CCN(c2ccccn2)CC1)NC1CCCCC1,11.4% (inactive)
21,CC(C)(C)c1nnc2sc(SCC(O)=C(C#N)c3nc4ccccc4[nH]3)nn2c1=O,43.7% (active)
22,CCCCn1c(=S)[nH]c2cc(S(=O)(=O)N3CCCCC3)ccc21,1.64% (active)
23,CC(=O)Nc1ccc(S(=O)(=O)Nc2ccc(N3CCCCC3)cc2)cc1,-0.222% (inactive)

row,Structure (SMILES),inhibition
1,O=C(NCc1ccc2c(c1)OCO2)c1cc(F)c(F)cc1Cl,-5.1% (inactive)
2,OC(CNCc1ccc2c(c1)OCO2)COc1ccccc1 (stereo not given),-0.826% (inactive)
3,COc1cccc(CN(C)CC(=O)Nc2ccccc2C(=O)Nc2ccccc2)c1,-7.24% (inactive)
4,COc1cc(/C=C/C(=O)Nc2ccc(OC)c(S(=O)(=O)N3CCOCC3)c2)ccc1OCC#N,-3.83% (inactive)
5,CCOC(=O)C1=C(C)N(C[C@@H]2CC[C@@H](Cc3ccc(-c4ccccc4)cc3)O2)C(=O)NC1c1ccc([N+](=O)[O-])cc1 (stereo not given in full),-2.42% (inactive)
6,COc1ccc(OCc2cc(C(=O)N3CCCC3)no2)c2ccccc12,-4.16% (inactive)
7,CN(Cc1ccccc1)C(=O)c1ccc(COc2ccccc2)cc1,-2.72% (inactive)
8,C=CCn1c(=O)c(C(=O)Nc2ncccc2O)c(O)c2ccccc21,-2.5% (inactive)
9,CC(C)OC(=O)c1ccc(NCc2cc(O)ccc2O)cc1Cl,0.191% (inactive)
10,COc1ccccc1NC(=O)CN(c1ccccc1OC)S(=O)(=O)c1ccccc1,0.854% (inactive)
11,COc1ccc(N2CCN(C(CNS(=O)(=O)c3ccc(C)cc3)c3ccccc3)CC2)cc1 (stereo not given),-2.12% (inactive)
12,CCC(CO)Oc1cc(NC(=O)c2cccc3ccccc23)c2ncn(C(C)C)c2c1 (stereo not given),-1.65% (inactive)
13,COc1ccccc1C(=O)Nc1ccc(C)c(S(=O)(=O)N2CCCCC2)c1,-7.43% (inactive)
14,COc1cc(OC)cc(C(=O)NCC(=O)N2CCCCCCC2)c1,59.5% (active)
15,OC(c1nc2ccc(F)cc2[nH]1)C(O)c1nc2ccc(F)cc2[nH]1 (stereo not given),37% (active)
16,COc1cc(/C=N/N2CCN(c3ccccc3)CC2)ccc1OC(C)=O,4.07% (inactive)
17,O=C(C1CCN(C2CCN(Cc3cccc4c3OCO4)CC2)CC1)N1CCOCC1,37.8% (active)
18,O=C(CNCCO)NC12CC3CC(CC(C3)C1)C2,40.5% (active)
19,O=C(CN1C(=O)NC2(CCCCCC2)C1=O)Nc1ccc([N+](=O)[O-])cc1,-4.3% (inactive)
20,Cc1ccccc1-n1nnc2c(=O)oc3ccccc3c21,0.078% (inactive)
21,COc1ccc(/C=C/C(=O)OCC(=O)N2CCN(S(=O)(=O)c3ccc(C)cc3C)CC2)cc1OC,6.76% (inactive)
22,O=Cc1ccc(Oc2cccc(C(F)(F)F)c2)nc1,2.04% (inactive)
23,COc1cc(OC)c(C(=O)NCc2ccc3c(c2)OCO3)cc1OC,81% (active)

row,Structure (SMILES),inhibition
1,Cc1ccc(C(=O)Nc2ccccc2-c2ccccc2)cc1S(=O)(=O)Nc1ccccc1,-1.73% (inactive)
2,COC(=O)c1ccc(/C=C/c2c(-c3ccc(OC)cc3)sc3ccccc23)cc1,0.974% (inactive)
3,COc1cc(C(=O)OCc2cc(=O)n3ccsc3n2)ccc1OC(C)C,-4.78% (inactive)
4,CN1c2ccc(C=O)c3c(C=O)ccc(c23)N(C)C1(C)C,67% (active)
5,O=C1N[C@@H](c2ccccc2)COC(=O)[C@H](Cc2ccc(F)cc2)C/C=C\C[C@@H]1CC(=O)N(CCO)Cc1ccccc1,2.21% (inactive)
6,O=C1NC[C@@H](c2ccccc2)OC(=O)[C@H](Cc2ccc(F)cc2)CC/C=C/C[C@H]1CC(=O)N(CCO)Cc1ccccc1,-2.15% (inactive)
7,C=CCN1C=C(C(=O)c2ccccc2)C(=O)CC1,6.82% (inactive)
8,Cc1nc2ccc(NC(=O)c3cccc(S(=O)(=O)N4CCOCC4)c3)cc2s1,-4.38% (inactive)
9,COc1ccccc1-c1nc(C#N)c(N2CCC(C(N)=O)CC2)o1,-2.05% (inactive)
10,COc1ccc(S(=O)(=O)Nc2ccc(O)c(Sc3nc4ccccc4s3)c2)cc1,40.1% (active)
11,OC(CNCCc1ccc(Cl)cc1Cl)COc1ccccc1 (stereo not given),64.2% (active)
12,CCCCN(CC(=O)Nc1cccc(S(=O)(=O)N2CCCC2)c1)Cc1nc2ccccc2c(=O)[nH]1,-3.98% (inactive)
13,CN(C)c1ccc(CSc2ccccc2)cc1,-6.85% (inactive)
14,CSc1ncnc2c1ncn2CC(=O)C1CCC2C3CCC4=CC(=O)CCC4(C)C3CCC12C (stereo not given),2.07% (inactive)
15,COc1ccc(Nc2ncnc3sc(-c4ccccc4)cc23)c(OC)c1,179% (active)
16,O=C(/C=C/c1c(F)cccc1Cl)Nc1nn[nH]n1,133% (active)
17,N=c1c2c(-c3ccccc3)c(-c3ccccc3)oc2ncn1Cc1ccco1,4.45% (inactive)
18,O=C(N/N=C1\CCSC1)c1cc(Cl)ccc1O,39.8% (active)
19,O=c1c(Cl)c(NC2CC2)cnn1-c1ccccc1,-0.978% (inactive)
20,COc1ccccc1C(=O)NCCC(=O)NCC(c1ccco1)N1CCCCC1 (stereo not given),2.93% (inactive)
21,COc1ccc(CCNc2nc(-c3cccc(NC(C)=O)c3)cs2)cc1OC,57.3% (active)
22,CCO[C@H]1OC(C(=O)N2CCCCCCC2)=C[C@@H](c2ccc(C(F)(F)F)cc2)[C@@H]1CCCO,-1.81% (inactive)
23,COc1ccccc1C(=O)CSc1cccc[n+]1[O-],1.87% (inactive)

row,Structure (SMILES),inhibition
1,CCN(CC)S(=O)(=O)c1ccc(N2CCOCC2)c(C(=O)O)c1,-7.23% (inactive)
2,CC(C)(C)OC(=O)N1CCC(C(=O)Nc2cccc(C(=O)NCCc3ccccc3)c2)CC1,-2.65% (inactive)
3,C=CC(=O)Nc1ccc(Nc2ccnc(Nc3ccc(N4CCN(C)CC4)cc3)n2)cc1,-0.863% (inactive)
4,CCOc1ccc(-c2nc(C)sc2CC(=O)O)cc1,-0.665% (inactive)
5,COc1ccc(N=Cc2c(O)[nH]c3ccccc23)cc1OC,0.564% (inactive)
6,CCN(CC(=O)Nc1cc(Cl)ccc1C)C(=O)CSCc1ccccc1,-0.344% (inactive)
7,Cn1cccc1/C=C1\SC(=O)N(CC(=O)Nc2ccc(F)cc2)C1=O,-5.97% (inactive)
8,CCOc1ccc(N/C(N)=N/c2nc(C)c(C)c(=O)[nH]2)cc1,42% (active)
9,COc1ccc2[nH]c3c(c2c1)CCN1C(=O)C(CC(=O)NCCc2ccccn2)C[C@H](C(=O)N2CCOCC2)[C@@]31C (stereo not given in full),-8.9% (inactive)
10,N#CC1=C(N)Oc2cc(N)ccc2C1c1ccccc1 (stereo not given),2.39% (inactive)
11,COc1cc(C2c3cc4c(cc3C(O)C3COC(=O)C23)OCO4)cc(OC)c1OC (stereo not given),-1.27% (inactive)
12,O=C(CNC(=O)c1ccccc1F)c1ccc(Br)cc1,57.3% (active)
13,Cc1nn(C)c(Oc2ccccc2)c1[N+](=O)[O-],-1.91% (inactive)
14,CC(=O)c1c(C)[nH]c(C(=O)OCC(=O)Nc2c(C)cccc2C)c1C,4.23% (inactive)
15,COC(=O)Cc1c(-c2[nH]c3ccccc3c2CC(=O)OC)[nH]c2ccccc12,-2.69% (inactive)
16,O=C(COc1ccc(/C=N/NC(=O)c2ccc(O)cc2)cc1)Nc1ccc([N+](=O)[O-])cc1,-1.35% (inactive)
17,COc1ccc(N=C2C=CC(=O)O2)cc1,-18.5% (inactive)
18,COc1ccc(OCC(=O)N2CCN(C(=O)COc3ccccc3)CC2)cc1,-1.31% (inactive)
19,O=C(Nc1nnc(COc2ccccc2)s1)Nc1ccccc1F,1.97% (inactive)
20,COc1cccc(/C=C/c2ccc3ccccc3n2)c1OC(C)=O,-0.936% (inactive)
21,O=[N+]([O-])c1cccc(C=NN=Cc2ccccc2O)c1,6.22% (inactive)
